Assay outcomes: PubChem BioAssay, National Center for Advancing Translational Sciences (NCATS)
This is a sample that favours compounds with a hit; in the whole collection about 12% have one here.
Pf growth 48h = Primary qHTS for delayed death inhibitors of the malarial parasite plastid, 48 hour incubation; hit rate 5.9% among 310,000; Potency, µM (titrated, usually from 28.7 µM), without a hit: at the highest dose activity change, negative = inhibition, most hits filed as inhibitors; P. falciparum luciferase growth in erythrocytes, 48 h; further: on the % scale 0 is the no-effect control and ±100 the full control effect
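Erythrocytes infected with P. falciparum carrying an integrated firefly luciferase reporter (2% hematocrit, 0.1% parasitemia final) were exposed to compounds in RPMI 1640 with 0.5% Albumax at 37 C, 5% CO2. Growth inhibition was scored as reduced luminescence.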
SARS PLP yeast = qHTS of Yeast-based Assay for SARS-CoV PLP; S. cerevisiae expressing SARS-CoV PLpro, growth rescue; Potency, µM (titrated, usually from 32.9 µM), for the others: at the highest dose activity, positive = growth rescue, usual class: activators; hit rate 0.19% among 330,000; calls by dose curve; further: 0% is about no effect; nearly all actives have a fitted effect of over 55% in size
Pf growth 96h = Primary qHTS for delayed death inhibitors of the malarial parasite plastid, 96 hour incubation; P. falciparum luciferase reporter growth, 96 h; Potency, µM (top dose mostly 28.7 µM), for inactives: at the top dose activity change, negative = inhibition, hits mostly inhibitors; hit rate 6.9% among 320,000; AID 504834, 2011; further: on the % scale 0 is the no-effect control and ±100 the full control effect
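Cell-based qHTS: luciferase-tagged P. falciparum in erythrocytes (2% hematocrit, 0.05% parasitemia final) incubated with compounds for 96 hours, 37 C, 5% CO2; luciferase detection reagent then added and luminescence measured.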
AMA1 RON2 block = qHTS for Inhibitors of AMA1-RON; Towards Development of Antimalarial Drug Lead: Primary Screen. AlphaScreen AMA1-biotinylated RON2 peptide binding. hit rate 0.2% among 360,000. AID 720542, 2013. Potency, µM (doses to about 58.2 µM), for inactives: at the highest dose activity change, negative = inhibition, most hits filed as inhibitors;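 further: 0% = vehicle wells and -100% = peptide control; nearly all actives have a fitted effect of over 45% in size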
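AMA1 (3D7) with his tag at 25 nM final met compounds first, then biotinylated RON2 peptide at 25 nM; detection used donor plus acceptor beads, 10 µg/mL apiece, read by AlphaScreen after 30 min at room temperature.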
NS1 inh = qHTS Assay for Inhibitors of Influenza NS1 Protein Function. Potency, µM (series often up to 46.1 µM), without a hit: at the highest dose activity, positive = more growth. hit rate 0.4% among 270,000. AID 2326, 2010; calls by dose curve; further: actives are rising curves; nearly all actives have a fitted effect of over 50% in size
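Compounds were scored for reversing the slow growth caused by influenza A NS1 in S. cerevisiae, measured by optical density at 600 nm. Assay medium contained 2% galactose at pH 6.0; NS1-free yeast of the same strain were the positive control.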
HCV inhibitor = qHTS Assay for Inhibitors of Hepatitis C Virus (HCV) | Huh7.5.1 HCVcc-Cre infection, luciferase reporter, 44 h | Potency, µM (titrated, usually from 41.8 µM), without a hit: top-dose activity change, negative = inhibition, usual class: inhibitors | hit rate 3.4% among 340,000 | AID 651820, 2012; further: on the % scale 0 is the no-effect control and ±100 the full control effect
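Reporter virus HCVcc-Cre (~0.5 moi) infects cells exposed to compound; seeding density 1,000 cells/well with 4 h settling beforehand. Luminescence, 15 sec read, taken 44 h post-infection following a 15 min RT substrate incubation.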
Starred values were filed as active, the others as inactive; i = inactive; u = inconclusive; x = no result given; ! = repeats disagree; [ ] = dose if it differs, or a comment. Unless noted, the call rests on the fitted dose curve; in most records, active means well fitted curve in the direction sought with a large enough effect; inconclusive means small, poorly fitted or top-dose-only effect, or another doubt; inactive means no such curve, though single readings can be large; an effect the other way counts as inactive or inconclusive. Potency means the concentration at half of the fitted maximal effect.

SMILES	Pf growth 48h	SARS PLP yeast	Pf growth 96h	AMA1 RON2 block	NS1 inh	HCV inhibitor
Cc1c(C(=O)NCc2ccc3c(c2)OCO3)sc(=O)n1Cc1ccc(-c2ccccc2)cc1	x	x	x	-27%	x	x
CCOC(=O)C1=CCN(S(=O)(=O)c2ccccc2Cl)C1c1cccc(Br)c1 (stereo unspecified)	x	x	x	-2%	x	x
O=C(OCCOc1ccccc1)c1cccc(S(=O)(=O)N2CCOCC2)c1	u	-2%	u	5%[11.6 µM]	x	1%
O=C(Nc1ccccc1Cl)c1sccc1-c1ccccc1	u	-4%	u	28%	-78%	-8%
Cc1ccc(S(=O)(=O)NC(=O)Nc2ccc(N(C)C)cc2)cc1	0.74µM*	-10%	0.47µM*	-26%	-12%	u
O=S(=O)(c1ccc(F)cc1)N1CCN(C(=S)NCCc2ccccc2)CC1	1.9µM*	3%	u	20%	14%	5%
CSC1=NC(C)(C)C=C(/C=C/c2ccc(Cl)cc2)N1	-24%	-1%	u	0%	x	8.9µM*
COc1ccc(S(=O)(=O)N2CCCCCC2)cc1C(=O)N(C)CCOc1ccc(Cl)cc1	13µM*	0%	u	-2%	x	u
O=C1c2nccnc2C(=O)N1c1ccc(F)cc1	11%	0%	5%	-18%	x	-11%
O=C(CSc1nnnn1C1CCCCC1)NCc1ccc2c(c1)OCO2	4%	1%	u	15%	-54%	12%
C=CCc1cccc(CNc2cnc3ccccc3c2)c1O	u	-10%	-3%	0%	4%	7.9µM*
CCC(C)(C)n1nnnc1C(c1cccs1)N1CC=C(c2ccc(F)cc2)CC1 (stereo unspecified)	7.4µM*	-12%	u	-8%	-95%	u
Cc1cc(N)ccc1-n1nc2ccccc2n1	x	x	x	-1%	x	5%
COc1ccc(CCN=C(N)Nc2nc(C)cc(C)n2)cc1	u	-2%	25%	6%	x	u
Cc1cc(C(=O)CSc2nc3ccccc3c(=O)[nH]2)c(C)n1CC1CCCO1 (stereo unspecified)	27%	-4%	23%	-3%	0%	11µM*
CSCCC(NC(=O)c1cccc(S(=O)(=O)N2CCN(C(C)=O)CC2)c1)c1nc2ccccc2[nH]1 (stereo unspecified)	x	x	x	0%	x	12%
O=C(Nc1ccc2c(c1)OCCO2)c1cc(-c2ccccc2)nc2ccccc12	u	-16%	u	-14%	-14%	u
CCOc1ccccc1CN1C(=O)c2ccccc2C1C(=O)NC(C)CC (stereo unspecified)	-30%	17%	8.3µM*	2%	-1%	-6%
CCC(=O)Nc1nc(C)c(-c2csc(Nc3ccc(C(=O)O)cc3)n2)s1	0%	0%	-47%	-2%	0%	20%
CCN1CCN(c2ccc(S(=O)(=O)N3CCCCC3)cc2NC(=O)Cc2ccc(OC)cc2)CC1	9.3µM*	3%	5.9µM*	-3%	-24%	-2%
Cc1cc(C)cc(NS(=O)(=O)c2cc(C(=O)NCc3ccccn3)ccc2Cl)c1	12%	-18%	u	6%	-6%	22%
OCCOCCNc1ncnc2c1cnn2-c1ccc(Cl)cc1	3.3µM*	3%	x	1%	-10%	-2%
C[n+]1ccc(/C=C/c2c[nH]c3ccc(F)cc23)cc1	0.37µM*	2%	u	5%	2%	1µM*
CN(Cc1ccc(C(C)(C)C)cc1)C(=O)C1CCN(C(=O)Nc2ccccc2)CC1	10µM*	1%	13µM*	9%	x	u
COC(=O)CCNC(=O)CCc1ccc(S(=O)(=O)N2CCCCCC2)cc1	u	2%	u	-2%	x	17%
SMILES	Pf growth 48h	SARS PLP yeast	Pf growth 96h	AMA1 RON2 block	NS1 inh	HCV inhibitor
Oc1ccccc1CN1CCCC(N2CCc3ccccc3C2)C1 (stereo unspecified)	9.3µM*	6%	5.2µM*	51%	5%	-21%
O=C(O)c1cccc2c1C(=O)c1ccc(-c3ccc(Cl)c(C(F)(F)F)c3)cc1S2(=O)=O	65%	-1%	73%	-1%	x	28%
CCc1cccc(NC(=O)C2CCCN2S(=O)(=O)c2ccccc2C(F)(F)F)c1 (stereo unspecified)	u	2%	u	16%	x	-34%
COc1ccc(N)cc1-n1c(C)ccc1C	u	-1%	35%	-5%	10%	0.71µM*
O=C(CCCN1Cc2ccccc2C1)c1ccc(F)cc1	20%	-5%	5.2µM*	10%	-5%	2%
O=C1CCC[C@@H]2Cc3nc4cc5c(cc4cc3[C@@H]3CCN1[C@H]23)OCO5	x	x	x	-8%	x	33%
COc1ccc(OCCC(=O)OCC(=O)NCc2ccccc2OC)cc1	-18%	x	4%	15%	x	4%
Cc1cccc(C)c1OCCNC(=O)OCc1ccccc1	9%	2%	u	13%	-31%	5%
O=C(NC1CCCCC1)C(c1cc2c(cc1[N+](=O)[O-])OCO2)N1CCCCC1 (stereo unspecified)	u	10%	13µM*	x	-5%	x
C/C=C/c1ccc(OCCCCN(C)Cc2ccccc2)c(OC)c1	-15%	-3%	i	u	-11%	11µM*
CC(=O)Nc1ccc(S(=O)(=O)NC2=C(N3CCN(Cc4ccccc4)CC3)C(=O)c3ccccc3C2=O)cc1	x	3%	1.2µM*	u	-6%	u
CC(C)C(NS(=O)(=O)c1cccs1)C(=O)N1CCC(C(N)=O)CC1 (stereo unspecified)	2%	0%	20%	0%	x	13%
CCOC(=O)c1c(NC(=O)CSc2nnc(-c3ccccc3)n2CC)sc(C(C)=O)c1C	u	-2%	u	-18%	-3%	u
O=C(c1ccc(CN2CCOCC2)cc1)N1CCC(Cc2ccccc2)CC1	-22%	-5%	2.9µM*	-6%	-13%	u
Cc1ccc2occ(/C=N/NC(=O)c3ccncc3)c(=O)c2c1	10%	7%	3.7µM*	126%	-19%	5%
